HCMV inh – inhibitors of human cytomegalovirus. HFF cells, HCMV-luciferase reporter, 72 h; hits give low values. activity change, negative = inhibition, % at 57.5 µM. 4.5% of 410,000 active. AID 1259415; in the data active means activity change below about -60%; inconclusive means no clear call, values can overlap the other calls; inactive means above about -39%
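Two-dose cell screen: HFF monolayers treated with compounds and infected with luciferase-expressing HCMV at 1 PFU/cell, 72 h at 37C, then lysed for luciferase measurement.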
VACV Venus inh – inhibitors of vaccinia virus (Venus reporter) | Vaccinia virus Venus reporter expression, fluorescence | Potency, µM (series often up to 36.5 µM), without a hit: at the highest dose activity change, negative = inhibition, actives largely listed as inhibitors | 0.46% of 330,000 active; calls by dose curve; tested in A549 cells; further: potency means the concentration at half of the fitted maximal effect; nearly all actives have a fitted effect of over 30% in size
VACV mCherry inh – inhibitors of vaccinia virus infection (mCherry reporter signal). Potency, µM (titrated, usually from 36.5 µM), inactives show top-dose activity change, negative = inhibition, actives largely listed as inhibitors. Vaccinia virus mCherry reporter infection, fluorescence. AID 720579. 0.63% of 310,000 active; calls by dose curve; tested in A549 cells; further: potency means the concentration at half of the fitted maximal effect; nearly all actives have a fitted effect of over 35% in size
FMDV antiviral – blocks foot and mouth disease virus; FMDV antiviral cell-based qHTS; Potency, µM (top dose mostly 57.9 µM), without a hit: at the top dose activity change, negative = inhibition, actives largely listed as inhibitors; 1.2% of 410,000 active; AID 1159524; calls by dose curve; tested in HEK293T cells; further: read-out not given here; potency means the concentration at half of the fitted maximal effect; nearly all actives have a fitted effect of over 45% in size
LASV entry inh – inhibitors of Lassa virus binding or cell entry | 1.2% of 300,000 active | AID 540256 | Potency, µM (series often up to 37.9 µM), without a hit: top-dose activity change, negative = inhibition, usual class: inhibitors | Lassa virus pseudotype entry inhibition, cell reporter; calls by dose curve; tested in HEK293 cells; further: potency means the concentration at half of the fitted maximal effect; nearly all actives have a fitted effect of over 50% in size
MARV entry inh – Marburg virus entry inhibition | Marburg virus pseudotyped entry inhibition, cell reporter | Potency, µM (doses to about 37.8 µM), without a hit: top-dose activity change, negative = inhibition, hits mostly inhibitors | 1.8% of 300,000 active | AID 540276; calls by dose curve; tested in HEK293 cells; further: potency means the concentration at half of the fitted maximal effect
* marks the source's active call; other numbers are inactive results; i = inactive; ? = inconclusive; · = not tested or not shown; + = active, no number; [ ] = dose if it differs, or a comment. In the library only some 6.5% were active in any assay of this set; here they are far more common. On the % scale 0 is the no-effect control and ±100 the full control effect.

SMILES	HCMV inh	VACV Venus inh	VACV mCherry inh	FMDV antiviral	LASV entry inh	MARV entry inh
Cc1ccc(C)c(C(=O)COC(=O)c2n[nH]c3ccccc23)c1	-61*	-15%	-24%	58%	?	2%
CC(C)c1cc(C(=O)NCc2ccccc2)no1	69	-7%	0%	51%	12%[46.1 µM]	?
C=CCN1C(=O)c2ccccc2Sc2ccc(C(=O)N3CCC4(CC3)OCCO4)cc21	-66*	·	·	-30%	-5%	-16%
CCCNC(=O)CCn1c(-c2ccc(C)cc2)cc(C(=O)OCC)c1C	6	-7%	i	-13%	-8%	-17%
C#CCCCON=C1C[C@@H](O)[C@H](O)[C@H]2[C@@H]3C(=O)N(C4CCCCC4)C(=O)[C@@H]3CC[C@@H]12	·	·	·	·	·	43%[14.2 µM]
CC(=O)c1ccc(N2CCN(C(=O)c3cccc(Oc4ccccc4)c3)CC2)cc1	-1	-24%	-12%	-21%	3.2µM*	?
CCOc1ccc(C2c3c(-c4ccc(C)cc4)n[nH]c3C(=O)N2c2ccc(Cl)cc2)cc1 (centres undefined)	-106*	?	?	-21%	?	?
O=S(=O)(c1ccc(-n2cnnn2)cc1)N1CCN(c2cccc(C(F)(F)F)c2)CC1	87	-11%	-10%	-2%	3%[46.1 µM]	-1%[46.1 µM]
COc1ccc(CNC(=O)C2CCCN(S(=O)(=O)N3CCC(C)CC3)C2)c(OC)c1 (centres undefined)	+	-20%	-2%	7%	-12%[46.1 µM]	1%[46.1 µM]
CCOc1cccc(C=NNC(=O)C(=O)Nc2cccc(C(F)(F)F)c2)c1O	-62*	·	·	·	·	·
CN(C)c1ccc(NC(=O)Cn2cc3c(n2)CCCC3)cc1	-99*	3%	-5%	35%	·	·
COc1ccccc1N1CCN(CCCNC(=O)c2cnn(-c3cccc(Cl)c3)c2C2CCN(C(=O)OC(C)(C)C)CC2)CC1	-37	-26%	?	-23%	?	·
COC(=O)c1cccc(-c2ccc(C(c3c(C)[nH][nH]c3=O)c3c(C)[nH][nH]c3=O)o2)c1	-13	-3%	1%	?	-13%	-5%[46.1 µM]
COc1ccc(C(=O)C2CCCN(Cc3ccc(C#CCCO)cc3)C2)cc1F (centres undefined)	-28	-15%	-18%	?	13%	1.1µM*
N=c1sccn1CC(=O)Nc1ccccc1Sc1ccccc1	-62*	-16%	-11%	-28%	?	?
COc1ccc(C)cc1NS(=O)(=O)c1ccc(-c2cnc(C3CC3)o2)cc1	-103*	?	?	?	?	·
COc1ccccc1CNC(=O)CC(c1ccc(F)cc1)N1Cc2ccccc2C1=O (centres undefined)	-73*	-6%	-5%	20%	-27%[46.1 µM]	·
CCCC1=Nc2cc(C(=O)NCCc3ccc(OCC)cc3)ccc2Sc2ccccc21	?	?	?	?	?	-5%[46.1 µM]
Cc1ccc(Cl)cc1N1CCN(C(=O)c2ccc3c(c2)CCN3S(C)(=O)=O)CC1	-66*	·	·	·	·	·
CN(C)S(=O)(=O)c1ccc2c(c1)N(CC(=O)NCc1ccccc1)C(=O)C1CCCCN21 (centres undefined)	9	-15%	-4%	21%	?	·
CN(c1ccccc1)S(=O)(=O)c1cccc(NC(=O)Nc2ccc(Cl)cc2C#N)c1	43	-9%	i	-22%	1%	0%
COc1ccc(Cn2nnnc2C(c2ccccc2Cl)N2CCN(C)CC2)cc1 (centres undefined)	-63*	-26%	·	-20%	7%	0%
CCCOc1ccc(OCC(=O)c2[nH]c(C)c(C(C)=O)c2C)cc1	-34	·	·	?	?	-23%
C/C=C(/CCC1NCCc2c1[nH]c1ccccc21)[Si](C)(C)C (centres undefined)	26	?	-28%	28µM*	?	?
COc1ccc(CC(=O)Nc2nnc3n2CCS3)cc1	2	0%	-3%	-5%	10%[46.1 µM]	·
O=C(CSc1nc(-c2ccccc2)cc(C(F)(F)F)n1)NCc1ccco1	14	-17%	-14%	·	2%	-19%
COc1ccc(/C=N/Nc2cc(OC)ncn2)cc1	30	-11%	i	-57%	10µM*	?
Cc1cccc(N2CCN(C(=O)c3ccc4nc(-c5ccco5)c(-c5ccco5)nc4c3)CC2C)c1 (centres undefined)	-36	·	·	25µM*	?	?

From PubChem BioAssay
